PubChem BioAssay AID1159580 (chemical genetic matrix, 2015)
The campaign covered roughly 5,500 compounds. About 2,000 (36%) were called active. Not shown: some 18% with an inconclusive outcome. No stated cut-off is given here; in the data, active means normalized growth mostly below about 0.91 (no sharp cut-off); inconclusive means no clear call, values can overlap the other calls; inactive means mostly above about 0.92. This is one part of the list.

Experiment: chemical genetic growth profiling, strain panel (AID 1159580);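 further: tested at 20 µM; growth read once vehicle control cultures reached saturation at 30 °C; 1 = growth at the plate median or of vehicle wells; lower values mean less growth of the strain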
Details: S. cerevisiae deletion strains, growth OD
[1] = locus YAL013W, strain DEP1, hits give low values
[2] = locus YGR078C, strain PAC10, hits give low values
[3] = locus YJR075W, strain HOC1, hits give low values
[4] = locus YNL322C, strain KRE1, hits give low values
[5] = locus YPL055C, strain LGE1, hits give low values
[6] = locus YPL241C, strain CIN2, hits give low values
[7] = locus YHR030C, strain SLT2, hits give low values

Measured: normalized growth

COc1ccc2c(c1)C13CCCCC1C(C2)N(C)CC3 (stereo unspecified)
inactive: [1] 1.02 | locus YAL040C, strain CLN3, hits give low values 0.995 | locus YCL061C, strain MRC1 (second series), hits give low values 1 | locus YDR363W, strain ESC2, hits give low values 0.952 | locus YER002W, strain NOP16, hits give low values 1 | [2] 0.995 | locus YGR229C, strain SMI1, hits give low values 0.991 | [3] 0.985 | locus YNL128W, strain TEP1, hits give low values 1.01 | locus YNL175C, strain NOP13, hits give low values 1.01 | locus YNL197C, strain WHI3, hits give low values 1.01 | locus YNL224C, strain SQS1, hits give low values 1.01 | [4] 1 | locus YOR083W, strain WHI5 (second series), hits give low values 0.97 | [5] 0.967 | [6] 0.998

CC[C@@H](CO)NC(=O)[C@@H]1C=C2c3cccc4c3c(cn4C)C[C@H]2N(C)C1
inactive: [7] 1 | locus YHR079C, strain IRE1, hits give low values 0.989 | locus YJL095W, strain BCK1, hits give low values 0.981 | locus YJR066W, strain TOR1, hits give low values 0.926 | locus YLR113W, strain HOG1, hits give low values 1.02 | locus YNL183C, strain NPR1, hits give low values 0.928 | locus YOR231W, strain MKK1, hits give low values 1 | locus YPL256C, strain CLN2, hits give low values 0.973

CCOC(=O)CC(=O)CSc1nnc(N)s1
inactive: [1] 0.998 | locus YBR229C, strain ROT2, hits give low values 0.988 | locus YCL061C, strain MRC1, hits give low values 1.04 | locus YDL101C, strain DUN1, hits give low values 1.04 | locus YDR150W, strain NUM1, hits give low values 1 | locus YEL061C, strain CIN8, hits give low values 1 | [2] 1.02 | [7] 1.13 | locus YHR087W, strain rtc3, hits give low values 0.992 | locus YJR043C, strain POL32, hits give low values 1.06 | [3] 1.01 | locus YLR039C, strain RIC1, hits give low values 1 | locus YLR058C, strain SHM2 (second series), hits give low values 0.999 | locus YLR085C, strain ARP6, hits give low values 1.04 | locus YLR262C, strain YPT6, hits give low values 1.01 | locus YML094W, strain GIM5, hits give low values 1.02 | locus YMR219W, strain ESC1, hits give low values 1 | locus YMR263W, strain SAP30, hits give low values 1.02 | locus YMR307W, strain GAS1, hits give low values 0.985 | locus YNL153C, strain GIM3, hits give low values 1.05 | locus YNL298W, strain CLA4 (second series), hits give low values 1.05 | [4] 1.02 | locus YNR030W, strain Alg12, hits give low values 1.02 | locus YOL006C, strain TOP1, hits give low values 1.13 | [5] 0.978 | [6] 1.02 | locus YPR135W, strain CTF4, hits give low values 1.11
